PubChem BioAssay (NCATS)
Results filed as inconclusive are left out. Active and inactive are the calls of the source. Unless noted, the call rests on the fitted dose curve; in most records, active means well fitted curve in the direction sought with a large enough effect; inconclusive means small, poorly fitted or top-dose-only effect, or another doubt; inactive means no such curve, though single readings can be large; an effect the other way counts as inactive or inconclusive.

What was measured:
[1] = target: ATP-dependent 6-phosphofructokinase (Trypanosoma brucei brucei) (UniProt O15648); assay: qHTS Assay to Find Inhibitors of T. brucei phosphofructokinase: hit validation (AID 492961);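 further: luminescence reports ADP formed as PFK phosphorylates fructose-6-phosphate with ATP; on the % scale 0 is the no-effect control and ±100 the full control effect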
ATP-dependent 6-phosphofructokinase (Trypanosoma brucei brucei), sequence (O15648 whole entry, looked up): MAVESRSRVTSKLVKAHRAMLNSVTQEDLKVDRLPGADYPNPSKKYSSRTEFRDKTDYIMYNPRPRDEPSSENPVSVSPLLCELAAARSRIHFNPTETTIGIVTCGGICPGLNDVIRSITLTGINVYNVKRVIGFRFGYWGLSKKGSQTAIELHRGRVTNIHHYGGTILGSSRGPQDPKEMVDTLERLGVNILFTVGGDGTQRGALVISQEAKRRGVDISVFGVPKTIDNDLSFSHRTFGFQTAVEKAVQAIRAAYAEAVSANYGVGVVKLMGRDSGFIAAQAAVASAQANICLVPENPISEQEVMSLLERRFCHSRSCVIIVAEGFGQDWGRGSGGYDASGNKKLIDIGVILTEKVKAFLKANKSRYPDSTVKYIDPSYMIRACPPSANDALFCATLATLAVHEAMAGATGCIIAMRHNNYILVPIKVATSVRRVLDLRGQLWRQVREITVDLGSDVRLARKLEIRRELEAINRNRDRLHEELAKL
In short: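 PFK 1.25 nM, F6P 0.5 mM, ATP 0.1 mM, MgCl2 5 mM, 0.1 M TEA pH 8.0, Tween20 0.01%, BSA 0.1%; 45 min RT. ADP-Glo two-step detection, luminescence. qHTS titration; curve fitting with curve-class categorization.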

[2] = target: Luciferin 4-monooxygenase (Photinus pyralis) (UniProt P08659); assay: Biochemical firefly luciferase enzyme assay for NPC (AID 624030);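 further: purified P. pyralis luciferase at 10 nM with luciferin and ATP substrate; 0% = DMSO and -100% = full luciferase inhibition by PTC124 control; nearly all actives have a fitted effect of over 70% in size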
Luciferin 4-monooxygenase (Photinus pyralis), sequence (P08659 whole entry, looked up): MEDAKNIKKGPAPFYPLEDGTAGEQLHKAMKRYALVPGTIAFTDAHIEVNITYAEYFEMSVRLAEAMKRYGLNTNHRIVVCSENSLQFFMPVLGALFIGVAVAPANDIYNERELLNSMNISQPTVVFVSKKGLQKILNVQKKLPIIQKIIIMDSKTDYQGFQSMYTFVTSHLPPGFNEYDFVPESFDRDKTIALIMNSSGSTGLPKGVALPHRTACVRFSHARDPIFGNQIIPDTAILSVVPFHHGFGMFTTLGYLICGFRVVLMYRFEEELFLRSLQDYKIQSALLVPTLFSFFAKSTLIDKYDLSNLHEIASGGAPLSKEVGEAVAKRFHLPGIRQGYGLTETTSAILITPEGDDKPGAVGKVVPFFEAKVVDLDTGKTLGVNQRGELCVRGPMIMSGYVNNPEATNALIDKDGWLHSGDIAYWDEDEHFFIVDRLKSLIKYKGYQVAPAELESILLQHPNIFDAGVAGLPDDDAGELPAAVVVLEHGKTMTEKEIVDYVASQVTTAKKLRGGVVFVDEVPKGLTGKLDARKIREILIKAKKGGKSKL
In short: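 Counter-screen for direct inhibition of the luciferase enzyme by approved-drug library compounds, run at 10 nM enzyme in 50 mM Tris acetate (final). Luminescence was read within 5 min of enzyme-buffer addition and normalized to PTC124 versus DMSO (0%).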

[3] = qHTS to identify inhibitors of the type 1 interferon - major histocompatibility complex class I in skeletal muscle: primary screen against the NCATS Mechanism Interrogation Plate v5.0 (MIPE) Libary (AID 1347411); further: potency means the concentration at half of the fitted maximal effect; nearly all actives have a fitted effect of over 65% in size
In short: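 Cells were genome-edited human myoblasts carrying a HiBit tag on endogenous HLA-B. They were treated with IFN-beta (4.0 ng/ml) and titrated compounds (top 46 uM) for 24 hrs before lytic HiBiT detection.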

[4] = Primary qHTS for inhibitors of nuclear receptor binding SET domain protein 2 (NSD2) in an isogenic RCH-ACV NSD2 p.E1099K mutant (9B) (AID 1645876); further: potency means the concentration at half of the fitted maximal effect; nearly all actives have a fitted effect of over 70% in size
[5] = Primary qHTS for inhibitors of nuclear receptor binding SET domain protein 2 (NSD2) in an RCH-ACV wild type WT cells (2C) (AID 1645877); further: potency means the concentration at half of the fitted maximal effect; nearly all actives have a fitted effect of over 70% in size
[6] = target: Glutathione peroxidase 1 (Homo sapiens) (UniProt P07203); assay: Primary qHTS Assay for Inhibitors of Recombinant Selenoprotein Glutathione Peroxidase 1 (GPX1) (AID 1845191); further: nearly all actives have a fitted effect of over 65% in size; on activity, negative = inhibition: on the % scale 0 is the no-effect control and ±100 the full control effect
Glutathione peroxidase 1 (Homo sapiens), sequence (P07203 whole entry, looked up): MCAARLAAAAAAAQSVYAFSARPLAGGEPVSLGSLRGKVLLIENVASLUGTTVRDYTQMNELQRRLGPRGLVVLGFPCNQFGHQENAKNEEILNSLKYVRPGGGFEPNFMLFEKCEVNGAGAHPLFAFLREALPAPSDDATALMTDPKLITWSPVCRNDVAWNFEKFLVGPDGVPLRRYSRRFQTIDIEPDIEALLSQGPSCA
In short: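 Recombinant GPX1 (10 nM final) was preincubated with compound for 30 min at room temperature, then reacted with 1 mM GSH, 0.5 mM CHP, 0.5 mM NADPH and 100 nM glutathione reductase; NADPH fluorescence (340/450 nm) was read at 0 and 15 min.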

[7] = qHTS drug screen for cell cycle checkpoint inhibitors in PARPi-resistant BRCA-mutant ovarian cancer cell lines. (AID 1963452; calls by dose curve); conditions: PEO1/OlaR viability, CellTiter-Glo luminescence, 96 h, stronger effect = lower value
In short: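 PEO1, PEO4 and PEO1/OlaR ovarian cancer cells, 600 per well, exposed 96 h at 37C to a dilution series. Viability read by CellTiter-Glo luminescence, normalized to DMSO and empty wells; activity summarized as Z-AUC.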

[8] = qHTS profiling for inhibitors of Plasmodium falciparum proliferation (AID 504749); further: potency means the concentration at half of the fitted maximal effect;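 on activity, negative = inhibition: 0% = DMSO vehicle and full inhibition = artemisinin control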; on all read-outs here: nearly all actives have a fitted effect of over 60% in size; conditions: P. falciparum in erythrocytes, SYBR Green DNA, 72 h; for activity, negative = inhibition: at 28.7 µM (top of the series)
In short: (§1)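 P. falciparum-infected erythrocytes (0.3% parasitemia, 2.5% hematocrit final) were exposed to compounds for 72 h at 37 C in 5% CO2, then lysed with SYBR Green buffer overnight at room temperature; parasite DNA fluorescence was normalized to artemisinin and DMSO controls.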

ATS189 = assay: as above; conditions: P. falciparum in erythrocytes, SYBR Green DNA, 72 h; series mostly up to 28.7 µM
In short: as §1

CP192 = assay: as above; conditions: P. falciparum in erythrocytes, SYBR Green DNA, 72 h; series mostly up to 28.7 µM
In short: as §1

CP291 = assay: as above; conditions: P. falciparum in erythrocytes, SYBR Green DNA, 72 h; series mostly up to 28.7 µM
In short: as §1

TAB113 = assay: as above; conditions: P. falciparum in erythrocytes, SYBR Green DNA, 72 h; series mostly up to 28.7 µM
In short: as §1

[9] = qHTS assay to identify inhibitors of the type 1 interferon - major histocompatibility complex class I in skeletal muscle: Counter screen cell viability and HiBit confirmation (AID 1347412); conditions: iHSKM muscle cells + IFN-b, HiBiT or CellTiter-Glo, 24 h; further: potency means the concentration at half of the fitted maximal effect; nearly all actives have a fitted effect of over 60% in size
In short: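 HLA-B*08:01–HiBiT knock-in immortalized human myoblasts (C25cl48) stimulated with 4.0 ng/ml human IFN-beta and dosed with compound in a 12-point 1:3 titration (top final 46 uM). After 24 hrs at 37 C, HiBiT lytic luminescence or CellTiter Glo ATP read out.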

[10] = qHTS Assay for Lipid Storage Modulators (AID 1519; calls by dose curve; on activity change, negative = inhibition: on the % scale 0 is the no-effect control and ±100 the full control effect); conditions: Drosophila S3 cells, BODIPY lipid droplet/cell ratio, laser cytometry, cells loaded with oleic acid
In short: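 Cells seeded at 5,000 per well were treated with compounds over a concentration series and loaded with oleic acid (400 uM, as added). Lipid droplet fluorescence (488 nm excitation, 500-530 nm channel) was read by laser-scanning cytometry and normalized to 20 uM Triacsin C.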

[11] = target: Phospholipid hydroperoxide glutathione peroxidase GPX4 (Homo sapiens) (UniProt P36969); assay: Primary qHTS Assay for Inhibitors of Recombinant Selenoprotein Glutathione Peroxidase 4 (GPX4) (AID 1845192); conditions: outcome: dose series up to 50 µM unless noted; further: on the % scale 0 is the no-effect control and ±100 the full control effect; nearly all actives have a fitted effect of over 65% in size
Phospholipid hydroperoxide glutathione peroxidase GPX4 (Homo sapiens), sequence (P36969 whole entry, looked up): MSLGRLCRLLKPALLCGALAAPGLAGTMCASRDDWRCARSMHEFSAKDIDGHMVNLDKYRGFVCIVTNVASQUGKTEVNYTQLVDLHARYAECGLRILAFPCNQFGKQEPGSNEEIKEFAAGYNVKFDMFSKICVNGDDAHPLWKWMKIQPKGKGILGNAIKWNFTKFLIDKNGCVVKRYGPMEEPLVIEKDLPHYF
In short: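 GR-coupled readout: 100 nM GR, 1 mM GSH, 0.5 mM NADPH; NADPH fluorescence (ex 340/em 450 nm) read at t=0 and after 15 min RT. GPX4 200 nM, preincubated 30 min with compound; substrate 0.5 mM CHP.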

[12] = measured here: PEO1 parental Z-AUC

C[C@@]12C(=O)OC(=O)[C@]1(C)[C@H]1CC[C@@H]2O1
0.28: Z-AUC ([7]; measured here: PEO4 Z-AUC)
active: Potency [3] 5.87 µM | Potency [4] 6.61 µM | Potency [5] 4.68 µM | Potency ([8]; parasite line A) 3.98 µM | Potency ([8]; parasite line B) 3.16 µM | Potency (ATS189) 2.82 µM | Potency (CP192) 4.55 µM | Potency (CP291) 3.22 µM | Potency (TAB113) 3.98 µM | Potency ([9]; HiBiT) 27.9 µM | Potency ([9]; Viability) 14 µM
inactive: outcome [1] | Potency [2] | Potency [6] | Z-AUC [7] 0.0424
0.505: Z-AUC [7, 12]

C=C1CCC2[C@](C)(CO)C(O)CC[C@]2(C)C1C/C=C1/C(=O)OCC1O (stereo partly specified)
-0.31: Z-AUC [7, 12]
17.4%: max response ([10]; measured here: lipid channel max response)
inactive: activity change, negative = inhibition ([10]; at 57.5 µM (top of the series)) 2.99% | outcome [1] | Potency [2] | Potency [6] | Potency [11] | Z-AUC [7] 0.689 | activity, negative = inhibition ([8]; parasite line A) -24.6% | activity, negative = inhibition ([8]; parasite line B) -25.9% | Potency (ATS189) | Potency (CP192) | Potency (CP291) | Potency (TAB113)
11%: max response ([10]; measured here: cell count channel max response)
active: Potency [3] 13.1 µM | Potency [4] 7.42 µM | Potency [5] 7.42 µM
-0.312: Z-AUC ([7]; measured here: PEO4 Z-AUC)
